# Screen size: about 330,000 compounds; about 7,300 (2.2%) were called active.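 The calls were made as follows: active = inhibition of at least 40%; inactive = the rest.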 Only a selection was taken, and actives are over-represented in it overall.
# Test: growth inhibitors of tim10-1 mutant yeast, primary screen, luminescence, uHTS (AID 463190);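 also: mutant grown at 25 °C; 0% = DMSO wells with yeast and 100% = wells holding no yeast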
# Conditions: S. cerevisiae tim10-1 ts strain growth, BacTiter-Glo, 24 h; at 20 µM; stronger effect = higher value
row,Compound,inhibition
1,O=C(COc1ccccc1F)NNC(=O)c1ccc(N2CCCCC2)c([N+](=O)[O-])c1,41.3% (active)
2,CS(=O)(=O)N(Cc1ccccc1)c1ccc(C(=O)NN=C2CCCCCC2)cc1,17.2% (inactive)
3,CC(C)c1ccc(S(=O)(=O)NC2CCCC2)cc1,19% (inactive)
4,Cc1cccc(OCC(=O)Nc2ccc(NC(=O)c3ccco3)c(C)c2)c1,1.89% (inactive)
5,Cc1ccc(NC(=S)N/N=C2/CCCc3c(C)cc(C)cc32)cc1,9.99% (inactive)
6,Cc1ccc(NC(=O)CSc2cccc3cccnc23)c(C)c1,25.4% (inactive)
7,O=C1NC(Nc2nc3ccccc3s2)(C(F)(F)F)C(=O)N1C1CCCCC1 (stereo not drawn),55.7% (active)
8,Clc1cccc(-c2nc(NCC3CCCO3)c3ccccc3n2)c1 (stereo not drawn),17.9% (inactive)
9,Cc1ccc(NC(=O)NC(=O)N(C2CCCCC2)S(=O)(=O)c2ccccc2)cc1,13.6% (inactive)
10,CCOC(=O)c1ccc(N2C(=O)CC(N3CCN(C(=O)c4ccccc4)CC3)C2=O)cc1 (stereo not drawn),20% (inactive)
11,COC(C[C@@H]1O[C@@H]1C(=O)[C@H](C)OCc1ccccc1)OC,-17.2% (inactive)
12,CN(C(=O)COc1nnc(-c2cccs2)c(-c2cccs2)n1)c1ccccc1,46.6% (active)
13,COc1cc(C(=O)OCC(=O)NC(C)CCc2ccccc2)cc(OC)c1OC (stereo not drawn),13.5% (inactive)
14,Cn1c(C(=O)N2CCCC(C(=O)NCc3ccccc3)C2)cc2sccc21 (stereo not drawn),-2.21% (inactive)
15,S=C(NCC1COc2ccccc2O1)Nc1ccc(Br)cc1 (stereo not drawn),7.9% (inactive)
16,O=C(CNC(=O)c1ccccc1)Oc1ccc([N+](=O)[O-])cc1,3.17% (inactive)
17,O=C(COc1ccc(Cl)cc1)NC(=S)Nc1ccccc1N1CCOCC1,4.3% (inactive)
18,CCOc1ccc(NC(=O)C2CC(=O)N=C(N)S2)cc1 (stereo not drawn),3.69% (inactive)
19,O=C(NCc1ccco1)C1(c2ccc(Cl)cc2)CCCC1,29.4% (inactive)
20,O=C(COC(=O)CCCSc1nc2ccccc2[nH]1)Nc1ccc(Oc2ccccc2)cc1,14.2% (inactive)

row,Compound,inhibition
1,CCOC(=O)C1Sc2[nH]c(=O)sc2C(c2ccc(Cl)cc2)C1C(=O)OCC (stereo not drawn),48.6% (active)
2,Cc1nn(Cc2ccc(Cl)c(Cl)c2)c(C)c1NC(=O)c1cc(C2CC2)on1,57% (active)
3,CC(=O)Cc1nsc(NC(=O)c2ccc(Cl)cc2Cl)n1,36.5% (inactive)
4,COc1ccc(C(=O)NCC(=O)N/N=C/c2ccc([N+](=O)[O-])s2)cc1OC,16.7% (inactive)
5,CCCCCCC(=O)Nc1nc(C)c(-c2csc(Nc3cccc(OC)c3)n2)s1,14.8% (inactive)
6,Cc1[nH]c2ccc(C(=O)N3CCN(C)CC3)cc2c1C,-12.6% (inactive)
7,Cc1[nH][nH]c(=O)c1C(c1ccc(-c2ccc(Cl)cc2)o1)c1c(C)[nH][nH]c1=O,67.1% (active)
8,CCOC(=O)C1CCCN(S(=O)(=O)c2ccc3c(c2)C(C)(C)C(=O)N3C)C1 (stereo not drawn),-10.8% (inactive)
9,CC(C)(C)c1cnnn1-c1ccc([N+](=O)[O-])cc1,12% (inactive)
10,CC1CCC2(CC1)NC(=O)N(CC(=O)c1ccc3c(c1)OCO3)C2=O (stereo not drawn),-17.1% (inactive)
11,CN1C(=O)[C@H]2[C@@H](/C=C/c3ccccc3)N3C(=O)CN(Cc4ccc(-c5ccccc5)cc4)C(=O)[C@@]3(C)[C@H]2C1=O,1.58% (inactive)
12,CCOC(=O)C(=Cc1ccccc1OC)C(=O)OCC,49.6% (active)
13,Cc1cc(/C=N/NC(=O)CC2(C)OCCO2)c(C)n1-c1ccc(Cl)c(Cl)c1,1.86% (inactive)
14,Cc1ccc(-c2csc(NC(=O)C3=COCCO3)n2)cc1C,40.5% (active)
15,COc1ccc(-c2nc3cnccn3c2NC(C)(C)CC(C)(C)C)cc1O,32.9% (inactive)
16,Cc1ccc(C)c(N2CCN(C(=O)CCc3nc4ccccc4[nH]3)CC2)c1,22.3% (inactive)
17,CCN1CCN(C(c2cccnc2)c2cc(Cl)c3cccnc3c2O)CC1 (stereo not drawn),50.7% (active)
18,O=S(=O)(Nc1cc(Cl)ccc1N1CCOCC1)c1ccccc1Cl,12% (inactive)
19,COc1ccc2c(c1)cc1n2CCN=C1NN,43.7% (active)
20,O=C(CSc1ncn[nH]1)Nc1ccc(Br)cc1Br,-12.6% (inactive)

row,Compound,inhibition
1,C=CCNC(=O)COC(=O)c1ccccc1C(=O)N(C)C1CCCCC1,16.1% (inactive)
2,COc1cc([N+](=O)[O-])ccc1NC(=O)CN1CCCC1,6.08% (inactive)
3,CCN=C1S/C(=C\c2cc(Br)ccc2OCC(=O)OCC)C(=O)N1CC,25.5% (inactive)
4,COc1cc(/C=N/NC(=O)c2ccc(N3CCCC3=O)cc2)ccc1O,13.5% (inactive)
5,Cc1ccc(CC(=O)Nc2ccc(S(=O)(=O)N3CCOCC3)cc2)cc1C,19% (inactive)
6,CC(C)(C)NC(=O)/C(=C/c1cccnc1)NC(=O)c1ccco1,-15.4% (inactive)
7,O=C1C2(c3ccccc3)CN(CCCO)CC1(c1ccccc1)CN(CCCO)C2,13.9% (inactive)
8,COc1ccc(N2CCN(C(=O)CCNC(=O)c3ccc(Br)cc3)CC2)cc1,12.6% (inactive)
9,O=S(=O)(Nc1ccccn1)c1cccc(S(=O)(=O)c2ccc(Cl)cc2)c1,14.9% (inactive)
10,CCCCn1c(SCC(=O)N2CCOCC2)nc2c1c(=O)n(C)c(=O)n2C,0.276% (inactive)
11,CNC(=O)c1[nH]cnc1C(=O)N[C@@H](CC(C)C)C(=O)OCc1ccccc1,18.1% (inactive)
12,Cc1ccc(-c2ccc(/C=C(\C#N)C(N)=S)o2)c([N+](=O)[O-])c1,57.3% (active)
13,O=C1c2ccccc2C(=O)c2c1cccc2N1CCN(Cc2ccccc2)CC1,49.4% (active)
14,O=C(N/N=C/c1ccc([N+](=O)[O-])cc1)C(=O)N1CCCC1,17.3% (inactive)
15,CCCCOC(=O)CCCc1ccc([N+](=O)[O-])cc1[N+](=O)[O-],28.7% (inactive)
16,COc1ccccc1-n1c(=S)[nH]c2c(sc(=S)n2-c2ccc(C)cc2C)c1=O,8.48% (inactive)
17,CCOc1ccc(C(=O)NC2CCN(C(=O)Nc3ccccc3OC)CC2)cc1,6.63% (inactive)
18,CCSC(C)CC1C/C(=N/O)c2c(C)noc2C1 (stereo not drawn),-9.02% (inactive)

# From PubChem BioAssay AID463190 (Sanford-Burnham Center for Chemical Genomics, 2010)
